The nature of test [1]: VALA_TUBHUV_Agonist_CellCount: Viability Assessment in the VALA Sciences human Umbilical Vein Endothelial Tubule Formation (TUBHUV) Agonism Assay (AID 2284309). The essentials: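 Viability endpoint by fluorescent imaging of fixed nuclear/CD31-stained HUVEC–HDF co-cultures. Readout is cell count, fitted upward against 0.1% DMSO. Compound exposure was 72 h in 10 ng/ml VEGF, after 3-day co-culture priming.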

The nature of test [2]: VALA_TUBIPS_Agonist_TubuleLength: VALA Sciences human iPS-derived Endothelial Tubule Formation (TUBIPS) Agonism Assay (AID 2284311). The method, then:
VALA_TUBIPS_Agonist is a cell-based, multiplexed assay that uses human iPS-derived endothelial cells (iPSC). Measurements were taken 72 hours after chemical dosing in a 96-well plate.VALA_TUBIPS_Agonist_TubuleLength is the one of two assay components measured from the VALA_TUBIPS_Agonist assay. It is designed to make measurements of tubulogenesis, a form of morphology reporter, as detected with fluorescence intensity signals by HCS Fluorescent Imaging technology. This VALA_TUBIPS1 assay was designed to detect chemical activation of tubulogenesis, i.e. agonism.Data from the assay component VALA_TUBIPS_Agonist_TubuleLength was analyzed at the endpoint, VALA_TUBIPS_Agonist_TubuleLength, in the positive analysis fitting direction relative to DMSO as the negative control and baseline of activity. Using a type of morphology reporter, gain-of-signal activity can be used to understand developmental effects. To generalize the intended target to other relatable targets, this assay endpoint is annotated to the neurodevelopment intended target family, where the subfamily is tubulogenesis.
This HUVEC-HDF assay was designed to detect chemical suppression of tubulogenesis, i.e. antagonism. […]

Test [3] in a line: VALA_TUBHUV_Antagonist_CellCount: Viability Assessment in the VALA Sciences human Umbilical Vein Endothelial Tubule Formation (TUBHUV) Antagonism Assay (AID 2284310). An outline of the steps: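 Read-out is imaged cell count after nuclear and CD31 staining, fitted against 0.1% DMSO vehicle. Compounds were added for 3 days, in 10 ng/ml VEGF assay medium, to HUVEC–HDF co-cultures pre-grown 3 days.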

A short description of test [4]: VALA_TUBIPS_Antagonist_TubuleLength: VALA Sciences human iPS-derived Endothelial Tubule Formation (TUBIPS) Antagonist Assay (AID 2284313). The essentials: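 Tubule length was quantified by high-content imaging of CD31- and nuclear-stained cells, with 0.1% DMSO as neutral and 100 uM suramin as inhibition control. Compounds were applied for 3 days, in 10 ng/ml VEGF, to cultures pre-grown 3 days.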

Test [5] can be described thus: IUF_NPC4_neurite_area_120hr: Leibniz Research Institute for Environmental Medicine (IUF) 120-hour Neuronal Morphology Assay for Neurite Area (NPC4) (AID 2284305). The essentials: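 hNPC spheres on PDL/laminin, N2 medium, 37C/5% CO2; dosed day 0, half-medium refresh day 3; fixed 120 h; TUBB3/Hoechst ICC, high-content imaging; neurite area = mean pixels per neuron (nuclei excluded); DMSO baseline, max 0.1%.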

Test [6] in a line: IUF_NPC2-5_cytotoxicity_72hr: Cytotoxicity Assessment at 72 hours in the Leibniz Research Institute for Environmental Medicine (IUF) Neural Progenitor Cell Migration and Differentiation Assay for Cytotoxicity (NPC2-5) (AID 2284306).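 Also: LDH release into supernatant measured by resorufin fluorescence marking membrane damage.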 An outline of the steps:
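hNPC spheres (0.3 mm), PDL/laminin, DMEM/F12 3:1 + 1% N2; cpd from d0, 7 concs + SC, DMSO max 0.1%; half-medium refresh d3. Readout: supernatant LDH via resorufin fluorescence (RFU), 72 h; gain-of-signal fit.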

Test [7] is described as follows: IUF_NPC2-5_cytotoxicity_120hr: Cytotoxicity Assessment at 120 hours in the Leibniz Research Institute for Environmental Medicine (IUF) Neural Progenitor Cell Migration and Differentiation Assay (NPC2-5) (AID 2284307).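 As to AC50: LDH released into supernatant as membrane damage marker via resorufin fluorescence.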 The essentials:
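Membrane-integrity loss is quantified by LDH in supernatant after five days of exposure of migrating, differentiating human fetal NPC spheres; seven serially diluted concentrations are tested with DMSO kept at or below 0.1%.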

Test [8] in a line: IUF_NPC2-5_cell_number_120hr: Cell Number Assessment at 120 hours in the Leibniz Research Institute for Environmental Medicine (IUF) Neural Progenitor Cell Migration and Differentiation Assay (NPC2-5) (AID 2284308; active = hit-call score of the fitted dose curve at least 0.9, where 1 is the maximum; inactive = score below 0.9;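 also: count of Hoechst-stained nuclei in migration zone around plated human neural progenitor spheres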). An outline of the steps: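 Seven-point serial dilutions plus solvent control were applied to plated 0.3 mm hNPC spheres at differentiation start, with medium half-replaced at day 3. Nuclei positive for Hoechst in the migration zone were enumerated at 120 h.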

A short description of test [9]: IUF_NPC2-5_viability_120hr: Viability Assessment at 120 hours in the Leibniz Research Institute for Environmental Medicine (IUF) Neural Progenitor Cell Migration and Differentiation Assay (NPC2-5) (AID 2284312; active = hit-call score of the fitted dose curve at least 0.9, where 1 is the maximum; inactive = score below 0.9). An outline of the steps:
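Human fetal neural progenitor spheres (0.3 mm) plated on poly-D-lysine/laminin in N2 differentiation medium, exposed 120 h with half-medium refresh at day 3. Viability by alamar blue resazurin fluorescence; 7 concentrations, DMSO max 0.1%.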

The nature of test [10]: VALA_MIGHUV2_CellCount: Viability Assessment in the VALA Sciences human Umbilical Vein Endothelial Cell Migration (MIGHUV) Assay, Area of Scratch Wound after Recovery (AID 2284314). As to the method:
VALA_MIGHUV2_BCatenin is a cell-based, multiplexed assay that uses umbilical vein-derived endothelial cells (HUVEC). Measurements were taken 24 hours after chemical dosing in a 96-well plate.VALA_MIGHUV2_CellCount is the one of two assay components measured from the VALA_MIGHUV2 assay. It is designed to make measurements of viability, a form of viability reporter, as detected with fluorescence intensity signals by HCS Fluorescent Imaging technology. Data from the assay component VALA_MIGHUV2_CellCount was analyzed at the endpoint, VALA_MIGHUV2_CellCount, in the positive analysis fitting direction relative to DMSO as the negative control and baseline of activity. Using a type of viability reporter, loss-of-signal activity can be used to understand viability. To generalize the intended target to other relatable targets, this assay endpoint is annotated to the cell cycle intended target family, where the subfamily is cell count.
Cells were seeded on 384-well microplates (day-0) at a density of 9000 cells per well for detection of wound area recovery or 4000 cells per well for detection of beta-catenin (CTNB) immunoreactivity and incubated in Endothelial Cell Growth Medium (CAI, San Diego; catalog 211-500). After 24 hours of culture, the HUVEC plates were scratched using a custom scratch head with the Bravo liquid handling system. This created a 'wound' area without cells in each well. […]

This is an account of results in PubChem BioAssay (EPA / NIEHS).

Results filed as inconclusive are left out. The source made the active and inactive calls. The calls were made as follows, unless noted: active = hit-call score of the fitted dose curve at least 0.9, where 1 is the maximum; inconclusive = response in the unintended direction; inactive = score below 0.9.

As for `Clc1ccc(Cl)c(Cl)c1`, the outcome in test [1] and in [2] was inactive.

For the compound `CO[C@@H]1[C@H](OC(=O)NC(=O)CCl)CC[C@]2(CO2)[C@H]1[C@@]1(C)O[C@@H]1CC=C(C)C`, the compound was classed as inactive in test [1], in test [3] and in [4].

On to `COP(=S)(OC)SCN1C(=O)c2ccccc2C1=O`, for which the outcome in [5], in [6], in test [7], in test [8] and in test [9] was inactive.

`[O-][Cl+]O`: the outcome in [5], in [6], in [7], in test [8] and in test [9] was inactive.

With `Oc1ccc2ccc3cccc4ccc1c2c34`, the compound was called inactive in test [1], in [3] and in [4].

On to `OCCOCCO`, for which the compound was classed as inactive in test [6], in test [7], in test [8] and in [9].

For `O=P(OCCCl)(OCCCl)OCCCl`, the call in test [5], in [6], in test [7], in test [8], in test [1] and in test [2] was inactive. The result in test [9], in [4] and in test [10] was inactive. For the same compound, the AC50 in test [3] is 88300 nM (active).

Take `CNC(=O)Oc1cccc2c1OC(C)(C)C2`: the outcome in [5], in [6], in test [7], in test [8] and in [9] was inactive.

For `CC(C)(C)C(O)(CCc1ccc(Cl)cc1)Cn1cncn1` (stereo unspecified), the result in [5], in test [6], in [7], in [8] and in test [9] was inactive.

Turning to `COC(=O)Nc1nc2ccccc2[nH]1`, the result in test [5] and in test [6] was inactive. Besides, the AC50 was 7820 nM (active) in [8] and 12500 nM (active) in [9].

For `CC(C)COC(=O)c1ccccc1C(=O)OCC(C)C`, the result in [5], in [6], in test [7], in test [8] and in test [9] was inactive.

As for `CCCCOC(=O)c1ccccc1C(=O)OCc1ccccc1`, the compound was classed as inactive in test [5], in test [6], in test [7], in test [8] and in test [9].

Take `CCC[CH2][Sn]([Cl])([CH2]CCC)[CH2]CCC`: the AC50 in [5] was 312 nM (active); in test [6], 310 nM (active); in [7], 455 nM (active); in test [8], 310 nM (active); in test [9] it was 393 nM (active).

What is called AC50 is the concentration at which the activity in the assay is half-maximal.
